In PubChem BioAssay (NCATS) one finds Potency data, which are given here for 24 compounds.

Results filed as inconclusive are left out. A call without a number means that no potency is given here. Active and inactive are the calls of the source. Calls follow the shape of the full dose curve.

Sequence of Vitamin D3 receptor (Homo sapiens) (P11473 whole entry, looked up): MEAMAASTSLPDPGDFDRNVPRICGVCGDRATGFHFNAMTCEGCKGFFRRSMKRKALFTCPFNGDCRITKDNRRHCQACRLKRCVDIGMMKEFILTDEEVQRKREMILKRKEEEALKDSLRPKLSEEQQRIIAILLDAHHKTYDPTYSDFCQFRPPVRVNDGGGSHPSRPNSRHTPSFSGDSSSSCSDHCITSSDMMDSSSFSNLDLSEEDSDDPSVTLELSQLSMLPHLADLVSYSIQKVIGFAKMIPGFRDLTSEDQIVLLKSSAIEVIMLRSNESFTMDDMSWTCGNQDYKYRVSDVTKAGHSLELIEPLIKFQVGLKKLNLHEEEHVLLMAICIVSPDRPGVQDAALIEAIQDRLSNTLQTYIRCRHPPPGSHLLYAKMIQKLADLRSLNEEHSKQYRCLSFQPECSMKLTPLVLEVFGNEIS

The target in this test is Vitamin D3 receptor (Homo sapiens) (UniProt P11473). Briefly: qHTS assay for small molecule antagonists of vitamin D receptor signaling (AID 588541). The conditions noted are these: HEK293T VDR-UAS-bla, beta-lactamase ratio, antagonist mode; series mostly up to 76.7 µM. The source says:
NIH Chemical Genomics Center [NCGC]
U.S. Environmental Protection Agency [EPA]
National Institutes of Environmental Health Sciences [NIEHS]
National Toxicology Program [NTP]
The Vitamin D receptor (VDR) is a member of nuclear hormone receptor superfamily and it plays a critical role in calcium homeostasis and bone metabolism. It plays a role in inducing cell differentiation, inhibiting cell growth and in thrombogenicity. So, VDR that mediates these effects represents a pharmacological target in prevention and treatment of hyperproliferative malignancies, such as cancer and psoriasis, cardiovascular, immunological, inflammatory and renal diseases etc.
NCGC Assay Protocol Summary
Using a beta-lactamase reporter-gene under control of Vitamin D receptor (VDR) response element, a cell-based assay [GeneBLAzer (VDR -UAS-bla assay developed by Invitrogen] was used to measure VDR ligands signaling. GeneBLAzer VDR -UAS-bla HEK293T cells were used with assay medium containing 2% charcoal-stripped FBS. The assay was performed in clear bottom black Greiner 1536-well plates. Library compounds were measured for their ability to inhibit the reporter gene activity. Compounds were screened in a titration series in 1536-well format. The fluorescence intensity (405 nm excitation, 460/530 nm emission) was measured using an EnVision plate reader. Data was normalized relative to 1-alpha,25-Dihydroxy vitaminD3 control (50 nM, 100%) and DMSO only wells (basal, 0%). Concentration-response titration points for each compound were fitted to the Hill equation yielding concentrations of half-maximal inhibition (IC50) and maximal response (efficacy) values.
qHTS protocol for VDR beta-lactamase assay in antagonist mode
[Step] [Parameter] [Value] [Description]
1. Reagent; 5 uL; 2000 cells/well
2. Incubation; 37 C for 5 hrs
4. Controls (DMSO); 23 nL,
5. Agonist (Stimulator); 1uL; 1-alpha,25-Dihydroxy vitaminD3 at 50 nM and 3 nM final concentrations
6. Incubation; 37 C for 16 hrs
7. Detection reagent; 1 uL of CCF4-dye
8. Incubation; RT for 2 hrs
9. Detection; Fluorescence; Envision plate reader
On the technique in general: In qHTS, concentration-response curves come from the screen itself.
With `NNC(N)=O`, the Potency entry is “inactive”.
In the case of `O=C(O)c1cc[c]([Hg][Cl])cc1` it was 39.8 µM (active); in that of `CCOC(=O)c1ccccc1C(=O)OCC`, “inactive”; in that of `O=Cc1ccco1`, “inactive”.
For `CCCSP(=O)(OCC)SCCC`, the Potency result was “inactive”.
In the case of `C[C@H]1CC[C@@H]2[C@@H](C)[C@H]3[C@H](C[C@H]4[C@@H]5CC=C6CC(O[C@@H]7O[C@H](CO)[C@H](O)[C@H](O[C@@H]8O[C@H](CO)[C@@H](O)[C@H](O)[C@H]8O)[C@H]7O[C@H]7O[C@@H](C)[C@H](O)[C@@H](O)[C@H]7O)CC[C@]6(C)[C@H]5CC[C@]34C)N2C1` (some centres undefined) it was “inactive”; in that of `ClCC1CO1` (centres undefined), “inactive”.
In the case of `CCCCCCCCOC(=O)c1ccccc1C(=O)OCCCCCCCC` it was “inactive”; in that of `C[C@]12CCC(=O)C[C@@H]1CC[C@@H]1[C@@H]2CC[C@]2(C)[C@@H](O)CC[C@@H]12`, “inactive”; in that of `CCCCCl`, “inactive”.
On to `S=C=S`, for which the Potency result is “inactive”.
In the case of `[O]=[Cr](=[O])([OH])[O][Cr](=[O])(=[O])[OH]` it was “inactive”; in that of `N#CN`, “inactive”.
For the compound `COC1=CC(=O)O[C@@H](/C=C/c2ccccc2)C1`, the Potency result was “inactive”.
As to `O=C1CCO1`, the Potency entry is “inactive”.
In the case of `Clc1ccccc1Cl` it was “inactive”; in that of `C=CCN=C=S`, “inactive”; in that of `ClC(Cl)(Cl)Cl`, “inactive”.
Regarding `CC(C)CCON=O`, the Potency entry was “inactive”.
In the case of `O=[N+]([O-])c1ccc(F)c([N+](=O)[O-])c1` it was “inactive”; in that of `O=C(O)C(Cl)(Cl)Cl`, “inactive”; in that of `CCOP(=O)(OCC)O/C(=C/Cl)c1ccc(Cl)cc1Cl`, “inactive”.
In the case of `O=C/C=C/c1ccccc1` it was “inactive”.
For `[O]=[Cd]`, the Potency entry is “inactive”.
